# Data as given in PubChem BioAssay AID1347417 (National Center for Advancing Translational Sciences (NCATS), 2020).
# The campaign covered roughly 120,000 compounds. About 5,300 (4.4%) were called active. A call without a number means that no potency is given here. Roughly 22% stayed inconclusive and do not appear here. The full list was thinned out, with actives kept by preference. Values without a mark were called inactive. The call rests on the fitted dose curve; in most records, active means well fitted inhibition curve with a large enough effect; inconclusive means small, poorly fitted or top-dose-only effect; inactive means no such curve, though single readings can be large or run the other way.
# Experiment: qHTS Primary assay for Inhibitors of Plasmodium falciparum Dd2 growth in vitro; further: nearly all actives have a fitted effect of over 65% in size
# Conditions: P. falciparum Dd2 growth, SYBR Green, 72 h; series mostly up to 28.9 µM
# How it was run: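 Readout: SYBR Green fluorescence, 485 nm excitation, 535 nm emission, after ~16 h lysis at 37C. Before that, Dd2-infected red cells (2.5% hematocrit) grew 72 h with compound, 29 uM top final concentration.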
# Potency means the concentration at half of the fitted maximal effect.
SMILES,Potency,"activity, negative = inhibition"
COC(=O)c1c(NC(=O)c2ccccc2)c2cc(NC(C)C)cnc2n1CC1CCCO1 (configuration not stated),inactive,–
O=C1CO[C@H]2CN(C3CCOCC3)C[C@H]2N1c1ccccc1,inactive,–
CCC(CC)C(=O)N[C@H]1C[C@@H](Cc2cc(COc3ccccc3)on2)C1(C)C,inactive,–
COC(=O)C1=C(C)N=C2SC=C(CC(=O)NCc3ccco3)N2C1c1cccc(F)c1 (configuration not stated),inactive,–
O=C(c1cccc(Cl)c1)N1CCN(c2cc(-c3cccs3)[nH]n2)CC1,inactive,–
Cc1nc(CCNC(=O)C2CCCN(c3nc(-c4ccccc4)nc4c3CCC4)C2)n[nH]1 (configuration not stated),inactive,–
COc1cccc(C(=O)N2CCC(N3C[C@H](O)C[C@H]3C(=O)N3CCC(N4CCCCC4)CC3)CC2)c1,inactive,–
Cc1oc2ccn(Cc3cccc(F)c3)c(=O)c2c1C(=O)NCc1cccnc1,inactive,–
O=C(NCCn1ccn2nc(-c3ccc(F)cc3)cc2c1=O)c1ccco1,inactive,–
CCc1nc2c(c(-c3ccc(OC)cc3)n1)CCN(CC1CCCCC1)CC2,inactive,–
CCCCN1C(=O)c2ccccc2C(C(=O)NCCCOC)C12CCCCC2 (configuration not stated),inactive,–
COc1ccc(-c2cc([C@H]3CN4CC[C@H]3C[C@@H]4CNS(=O)(=O)Cc3ccccc3)n(C)n2)cc1OC,11.2 µM (active),–
Cc1oc2ccn(Cc3ccccc3F)c(=O)c2c1C(=O)NCc1cccnc1,inactive,–
Cc1ccc(Cn2c(=O)n(Cc3nc(-c4ccccc4)no3)c(=O)c3cc4c(cc32)OCO4)cc1,inactive,–
COc1ccc(S(=O)(=O)c2c(Nc3ccc(C)cc3)sc(C(=O)c3ccc(C)cc3)c2N)cc1,10 µM (active),–
COC(=O)c1cnn(-c2ccc(C(=O)Nc3ccc(OC(F)(F)F)cc3)cc2)c1N,1.58 µM (active),–
O=C(c1cc2cccnn2n1)N1CCOCC1,inactive,–
COc1ccc(-c2cc(-c3ccccc3)nc3c2COc2ccc(Cl)cc2-3)cc1,inactive,–
Cc1cc(NC(=O)c2ccc(Cn3ccn4nc5c(c4c3=O)CCCC5)cc2)ccc1F,inactive,–
CCOC(=O)c1c(NC(=O)Cc2coc3ccc(CC)cc23)sc2c1CCC2,inactive,–
Cc1ccc(-c2nc(S(=O)(=O)c3ccc(C)cc3)c(N3CCCCCC3)o2)cc1,inactive,–
CCCn1c2ccccc2c2cnn(CC(=O)N(CC)c3cc(C)ccc3C)c(=O)c21,inactive,–
Cc1cc(N2CCCC(Cn3cc(Cc4ccccc4)nn3)C2)nc(N)n1 (configuration not stated),12.6 µM (active),–

SMILES,Potency,"activity, negative = inhibition"
C=CCNC(=O)N1CCC(C2CCN(Cc3cccc(F)c3F)CC2)C1 (configuration not stated),inactive,–
Cc1cccc(-n2nc(-c3c(C)nc4scc(CC(=O)NCc5ccco5)n4c3=O)cc2C)c1C,inactive,–
O=C(CN1C(=O)COc2ccc(S(=O)(=O)N3CCOCC3)cc21)N1CCN(c2cccc(Cl)c2)CC1,inactive,–
COCCn1ncc(N2CCC(C(=O)NCc3ccc(C)o3)C2)cc1=O (configuration not stated),inactive,–
COCCn1cc2c3c(cccc31)CN(C(=O)c1c(F)cccc1Cl)CC2,inactive,–
CCC(CC)c1cc([C@H]2CN3CC[C@H]2C[C@@H]3CNS(=O)(=O)Cc2ccccc2)nc(-c2ccncc2)n1,inactive,–
CCC(CC)C(=O)N[C@@H](Cn1cc(-c2ccccc2F)c(=O)[nH]c1=O)C(=O)O,inactive,–
CCc1nc2c(c(-c3ccc(Cl)cc3)n1)CN(CCC(C)C)CC2,7.94 µM (active),–
C[S+](=O)([O-])N1CC2ON=C(C(=O)N3CCCC3)C2C1 (configuration not stated),inactive,–
CCCCC(CC)CNC(=O)C1CCN(S(=O)(=O)c2cccc3nsnc23)CC1 (configuration not stated),inactive,–
Cc1ccc(C(=O)NC[C@H]2C[C@@H]3CCN2C[C@@H]3c2cc(-c3ccco3)nc(C)n2)cc1,3.55 µM (active),–
CCc1ccc(NC(=O)N2CCCC(Cn3cnc4cccnc43)C2)cc1 (configuration not stated),inactive,–
O=C(c1ccncc1)N1CCC(C2CCN(Cc3cccc(F)c3F)CC2)C1 (configuration not stated),inactive,–
CCCN(CCC)CCCNC(=O)Cn1ncc2c3ccccc3n(Cc3ccccc3)c2c1=O,5.01 µM (active),–
COc1ccc(C2Cn3nnc(-c4noc(-c5ccccc5)n4)c3CO2)cc1 (configuration not stated),inactive,–
COC(=O)C1=C(C)N=C2SC=C(CC(=O)NCCC(C)C)N2C1c1ccccc1Cl (configuration not stated),inactive,–
CNC(=O)[C@@H]1CN(C(=O)C2CC=CCC2)C[C@H]1c1nc(C)no1 (some centres not stated),inactive,–
CC(C)c1nc2nccc(-c3ccc4c(c3)OCCCO4)n2n1,inactive,–
COc1cccc(OCc2nnc(C(=O)N3CCC[C@@H]3c3cccc(F)c3)n2-c2ccccc2)c1,inactive,–
COCc1nc2nccc(-c3ccccc3)n2n1,inactive,–
O=C(C1CCN(c2nc(-c3ccccc3)nc3c2CCC3)CC1)N1CCC[C@H]1CO,8.91 µM (active),–
Clc1ccc(-c2nnc3n2CCN(Cc2cccc4ccccc24)C3)cc1,inactive,–
O=C1Nc2ccc(Br)cc2C(=O)N2CCN(C(=O)C3CCCCC3)C[C@H]12,inactive,–

SMILES,Potency,"activity, negative = inhibition"
N#Cc1cccc(NC(=O)NC[C@H]2C[C@@H]3CCN2C[C@@H]3CN2CCN(c3ncccn3)CC2)c1,inactive,–
COc1cc2c(cc1OC)C(CNC(=O)c1cccc(Cl)c1)N(C(=O)Nc1ccccc1)CC2 (configuration not stated),inactive,–
COc1ccc(OC)c(-c2noc(N3CCN(c4cc(Cl)ccc4C)CC3)n2)c1,8.91 µM (active),–
CC(C)(C)CC(=O)Nc1ccc2c(N3CCOCC3)ncnc2c1,inactive,–
O=C(NC1CCCc2c1[nH]c1ccc(F)cc21)c1n[nH]c2c1CCCC2 (configuration not stated),inactive,–
C[C@H](C(=O)N1Cc2ccccc2CC2(CCN(Cc3ccncc3)CC2)C1)c1ccccc1,11.2 µM (active),–
Cc1ccc2[nH]nc(C(=O)N3C[C@@H](C(=O)O)[C@H](c4ccc(F)cc4)C3)c2c1,inactive,–
Cc1ccc(-c2cc(N3CCCN(C(=O)COc4ccccc4)CC3)n[nH]2)cc1C,inactive,–
COC(=O)c1ccc(NC(=O)N2[C@H]3CC[C@@H]2c2cnc(-c4ccc(F)cc4)nc2C3)cc1,7.08 µM (active),–
CN(C1CCc2nn(C)c(=O)n2CC1)S(=O)(=O)c1ccc2c(c1)OCCO2 (configuration not stated),inactive,–
O=c1n(-c2ccncc2)nc2n1CCN([S+](=O)([O-])c1cccc(C(F)(F)F)c1)C2,inactive,–
CS(=O)(=O)c1cnc(NCCc2cnc[nH]2)nc1C1CCCNC1 (configuration not stated),inactive,–
C[C@@H](NC(=O)C[C@@H]1[C@H](O)CC[C@@H]2[C@](C)(CO)[C@H](O)CC[C@]21C)c1ccccc1,inactive,–
Cc1ccc2ncc(C(=O)Nc3ccc(OC(F)(F)F)cc3)c(=O)n2c1,inactive,–
COCCNC(=O)CCc1cc2ccc(C)cc2[nH]c1=O,inactive,–
CC1=NOC2(CCN(Cc3c[nH]c4ccccc34)CC2)C1,inactive,–
CC(C)Cn1c(-c2ccc(S(=O)(=O)N3CCOCC3)cc2)csc1=Nc1cc(Cl)ccc1Cl,10 µM (active),–
O=C(NCCc1ccccn1)C1CCCN(c2nc(-c3ccccc3)nc3c2CCC3)C1 (configuration not stated),inactive,–
CSc1ccccc1NC(=O)CCS(=O)(=O)c1nc(-c2cccs2)cc(C(F)(F)F)n1,inactive,–
Cc1c(Cl)cccc1NC(=O)CCS(=O)(=O)c1ccc2c(c1)oc(=O)n2C,3.16 µM (active),–
CCc1nc2c(c(-c3ccc(Cl)cc3)n1)CCN([S+](=O)([O-])c1cccs1)CC2,12.6 µM (active),–
COc1ccc(-c2cc(N3CCCC(NC(=O)c4ccsc4)C3)n[nH]2)cc1 (configuration not stated),inactive,–
Cc1nn(-c2ccc(C(C)C)cc2)c(C)c1[C@@H]1C=C[C@@H](NC(=O)CC2(CC(=O)O)CCCC2)C1,inactive,–

SMILES,Potency,"activity, negative = inhibition"
CCOc1ccc(C(=O)N2CCN(c3cc(-c4cccs4)[nH]n3)CC2)cc1,inactive,–
Cc1ccc(Nc2nc3ccccc3nc2-n2nc(C)cc2C)c(Cl)c1,inactive,–
O=C1OC[C@@H]2CCN(Cc3cnc4ccccc4c3)Cc3ccc(F)cc3N12,5.62 µM (active),–
Cn1ccnc1CNC(=O)C[C@@H]1C[C@H]2O[C@H](CNC(=O)NCc3ccccc3)[C@@H](O)[C@H]2O1,inactive,–
CCn1cc(-c2ccccc2)cc1C(=O)NCc1ccccn1,inactive,–
Cc1ccc(NC(=O)Cn2c(-c3ccc(Cl)cc3)nc(C)c(CCO)c2=O)cc1C,inactive,–
CO[C@H]1[C@H](NC(=O)c2cnc3ccccc3c2)c2ccccc2C12CCNCC2,inactive,–
O=C(c1ccc(F)cc1)N1CCCC(c2nn(-c3cccc(Cl)c3)c(=O)[nH]2)C1 (configuration not stated),inactive,–
COc1cc2nc(NCC(C)c3ccccc3)n3nc(-c4ccccc4)nc3c2cc1OC (configuration not stated),3.55 µM (active),–
CCn1c(=O)c2ccnn2c2ccc(C(=O)NC3CCCCC3)cc21,inactive,–
O=C(Cc1cccs1)NC1CCCN(c2cc(-c3ccccc3)[nH]n2)C1 (configuration not stated),inactive,–
CCNC(=O)N[C@H]1C[C@@H](Cc2cc(CC(C)C)on2)C1(C)C,inactive,–
COc1ccc(NC(=O)O[C@@H]2CO[C@H]3[C@@H]2OC[C@@H]3NC(=O)C2CCCCC2)cc1,inactive,–
CC[C@H]1CN2CC[C@H]1C[C@@H]2CNC(=O)c1ccc(N(C)C)cc1,–,-23.9% [at 44.1 µM]
C=CCNC(=O)N1CC[C@H]2CC(=O)N(CC(N)=O)CC[C@H]2C1,inactive,–
CCc1cc(NCCS(=O)(=O)CC)n2nccc2n1,inactive,–
O=C(NC(C(=O)N1CCCCC1)C1CCN(C(=O)c2ccc(Cl)cc2)CC1)c1ccccc1 (configuration not stated),5.01 µM (active),–
O=C(c1cc(F)ccc1F)N1CCCC(n2cc(-c3nc(C4CC4)no3)nn2)C1 (configuration not stated),inactive,–
Cc1nn(-c2ccccc2)c(C)c1CC(=O)NC1CCCc2c1[nH]c1ccccc21 (configuration not stated),inactive,–
COCCN1C(=O)CC[C@]2(C(=O)NCc3cccs3)CCCC[C@@H]12,inactive,–
COc1ccc(Cl)cc1C(=O)N1CCN(c2cc(C(F)(F)F)nc(C)n2)CC1,inactive,–
CC(C)OCC(=O)N1CCN(c2nc(-c3ccccc3)nc3c2CCC3)CC1,12.6 µM (active),–
CN1CCC2(C1)CN(CC1CC1)c1ccc(C(=O)NC3CC3)cc12 (configuration not stated),inactive,–
